Assay [1] is described as follows: qHTS of pediatric cancer cell lines to identify multiple opportunities for drug repurposing: Primary screen for BT-37 cells (AID 1347094). A digest of the protocol:
(§1)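 Luminescence from CellTiter-Glo served as readout of metabolically active cells after 48 h compound exposure. Titrations: MIPE 11-point, from 0.78 nM; NPC 8-point, from 0.59 nM (final). Concentration-response curves came straight from the primary screen.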
(In general: In qHTS, concentration-response curves come from the screen itself.)

The nature of assay [2]: qHTS of pediatric cancer cell lines to identify multiple opportunities for drug repurposing: Primary screen for NB-EBc1 cells (AID 1347095). The essentials: as §1
Assay [3] can be described thus: qHTS of pediatric cancer cell lines to identify multiple opportunities for drug repurposing: Primary screen for U-2 OS cells (AID 1347096). Note: nearly all actives have a fitted effect of over 50% in size. A digest of the protocol:
(§2)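 Viability after 48 h compound treatment at 37C, 500-1,000 cells/well, read as ATP luminescence with CellTiter-Glo. Primary screens used 11-point (MIPE, 0.78 nM-46 µM) or 8-point (NPC, 0.59 nM-46 µM) final concentrations; follow-up screens used 11-point dilutions.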

The nature of assay [4]: qHTS of pediatric cancer cell lines to identify multiple opportunities for drug repurposing: Primary screen for Saos-2 cells (AID 1347097). Note: nearly all actives have a fitted effect of over 40% in size. The essentials: as §1
Assay [5] can be described thus: qHTS of pediatric cancer cell lines to identify multiple opportunities for drug repurposing: Primary screen for SK-N-SH cells (AID 1347098). Note: nearly all actives have a fitted effect of over 65% in size. A digest of the protocol: (§3)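 Cells (500-1,000/well) rested 5 h, then received compounds for 48 h; metabolically active cells were measured by CellTiter-Glo luminescence. Final concentrations spanned up to 46 µM (MIPE, 11-point) or 0.59 nM-46 µM (NPC, 8-point) in primary screens, 11-point in follow-ups.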

Assay [6] can be described thus: qHTS of pediatric cancer cell lines to identify multiple opportunities for drug repurposing: Primary screen for NB1643 cells (AID 1347099). Note: nearly all actives have a fitted effect of over 50% in size. The essentials:
as §1

Assay [7] can be described thus: qHTS of pediatric cancer cell lines to identify multiple opportunities for drug repurposing: Primary screen for LAN-5 cells (AID 1347100). A digest of the protocol: as §2
Assay [8] in a line: qHTS of pediatric cancer cell lines to identify multiple opportunities for drug repurposing: Primary screen for BT-12 cells (AID 1347101). Note: nearly all actives have a fitted effect of over 25% in size. A digest of the protocol: as §3
Assay [9] can be described thus: qHTS of pediatric cancer cell lines to identify multiple opportunities for drug repurposing: Primary screen for Rh18 cells (AID 1347102). Note: nearly all actives have a fitted effect of over 65% in size. A digest of the protocol: as §2
Assay [10] can be described thus: qHTS of pediatric cancer cell lines to identify multiple opportunities for drug repurposing: Primary screen for RD cells (AID 1347104). Note: nearly all actives have a fitted effect of over 55% in size. The essentials:
as §1

Assay [11] is described as follows: qHTS of pediatric cancer cell lines to identify multiple opportunities for drug repurposing: Primary screen for MG 63 (6-TG R) cells (AID 1347105). Note: nearly all actives have a fitted effect of over 50% in size. The essentials:
as §1

A short description of assay [12]: qHTS of pediatric cancer cell lines to identify multiple opportunities for drug repurposing: Primary screen for control Hh wild type fibroblast cells (AID 1347106). Note: nearly all actives have a fitted effect of over 55% in size. The essentials: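 Cells (500-1,000/well) in growth media were settled 5 h at 37 degrees C, then given compounds for 48 h. Viability was read as CellTiter-Glo luminescence. Primary runs used MIPE at 11 points (0.78 nM-46 µM) and NPC at 8 points (0.59 nM-46 µM); follow-ups used 11 points.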

Assay [13] can be described thus: qHTS of pediatric cancer cell lines to identify multiple opportunities for drug repurposing: Primary screen for Rh30 cells (AID 1347107). Note: nearly all actives have a fitted effect of over 75% in size. A digest of the protocol: as §2
Assay [14] is described as follows: qHTS of pediatric cancer cell lines to identify multiple opportunities for drug repurposing: Primary screen for Rh41 cells (AID 1347108). Note: nearly all actives have a fitted effect of over 70% in size. The essentials:
as §1

Assay [15] can be described thus: qHTS of pediatric cancer cell lines to identify multiple opportunities for drug repurposing: Primary screen for OHS-50 cells (AID 1347103). Note: nearly all actives have a fitted effect of over 40% in size. The essentials:
as §3

Assay [16] in a line: qHTS of pediatric cancer cell lines to identify multiple opportunities for drug repurposing: Confirmatory screen for NB1643 cells (AID 1347109). Note: nearly all actives have a fitted effect of over 45% in size. A digest of the protocol: as §2
Assay [17] is described as follows: qHTS of pediatric cancer cell lines to identify multiple opportunities for drug repurposing: Confirmatory screen for A673 cells (AID 1347110). Note: nearly all actives have a fitted effect of over 65% in size. A digest of the protocol: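 A673 cells at 500-1,000 cells/well were dosed 5 h after plating, in dilution series up to 46 uM final; primary runs used 8 or 11 points and confirmatory runs used 11 points. Viability was read by CellTiter-Glo luminescence after 48 h, against DMSO and 2.3 uM bortezomib controls.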

Assay [18] can be described thus: qHTS of pediatric cancer cell lines to identify multiple opportunities for drug repurposing: Confirmatory screen for SK-N-MC cells (AID 1347111).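 Note: cells exposed to compound for 48 h before the readout; nearly all actives have a fitted effect of over 70% in size.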 A digest of the protocol:
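SK-N-MC cells at 500-1,000 cells/well in growth media were pre-incubated 5 h, then exposed to compounds at 11-point dilutions for 48 h at 37 degrees C, 5% CO2. Viability was read as CellTiter-Glo luminescence.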

The nature of assay [19]: qHTS of pediatric cancer cell lines to identify multiple opportunities for drug repurposing: Confirmatory screen for BT-12 cells (AID 1347112). Note: nearly all actives have a fitted effect of over 55% in size. A digest of the protocol:
as §2

Assay [20] can be described thus: qHTS of pediatric cancer cell lines to identify multiple opportunities for drug repurposing: Confirmatory screen for LAN-5 cells (AID 1347113). Note: nearly all actives have a fitted effect of over 65% in size. A digest of the protocol:
as §2

Records with an inconclusive call do not appear. Calls of active or inactive are those of the source. Calls come from the whole dose curve; as a rule, active = well fitted curve in the direction sought with a large enough effect; inconclusive = small, poorly fitted or top-dose-only effect, or another doubt; inactive = no such curve, though single readings can be large; an effect the other way counts as inactive or inconclusive. Non-standard residues stand in square brackets, D forms with d. Residues, ends and D or L forms follow the SMILES beside them. *: point of attachment. Nva = CCC[C@H](N)C(=O)O; Cbz = O=C(OCc1ccccc1)*
Potency is the fitted concentration of half-maximal effect.

As for `NC(=O)c1ncn([C@@H]2O[C@H](CO)[C@@H](O)[C@@H]2O)c1O`, the Potency entry in [1], in assay [2], in [3], in assay [4], in assay [5] and in [6] was “inactive” throughout. Moreover, the Potency result in [7], in assay [8], in [9], in assay [10], in assay [11] and in assay [12] was “inactive” each time. For the same compound, the Potency entry in [13] and in assay [14] was “inactive” each time.
Regarding `CC(Oc1ccc(O)cc1)(P(=O)(O)O)P(=O)(O)O`, the Potency entry in assay [1], in assay [2], in assay [3], in [4], in [5] and in assay [6] was “inactive” in each case. The Potency result in [7], in [8], in [9], in assay [10], in assay [11] and in assay [12] was “inactive” in each case. Also, the Potency result in assay [13] and in assay [14] was “inactive” each time.
For the compound `COc1cc2c(Nc3ccc(Cl)c(Cl)c3F)ncnc2cc1OCC1C[C@@H]2CN(C)C[C@H]2C1`, the Potency in assay [1] is 24.3 µM (active); in [2] it was 16600 nM (active); in assay [3], 18.7 µM (active); in assay [4] it was 16.6 µM (active); in assay [5] it was 12.1 µM (active); in assay [6], 14.8 µM (active). The Potency in assay [7] is 11.8 µM (active); in [8], 24.3 µM (active); in assay [9] it was 18.7 µM (active); in [15] it was 4.85 µM (active); in assay [10], 16.6 µM (active); in [11], 14.8 µM (active). For the same compound, the Potency in assay [12] is 20.9 µM (active); in [14] it was 9.35 µM (active).
Take `CC(C)(N)c1ccc(-c2nc3ccccc3nc2-c2ccccc2)cc1`: the Potency in assay [1] was 15.3 µM (active); in [2], 18700 nM (active); in [4] it was 1.05 µM (active); in assay [5], 21.5 µM (active); in assay [6], 23.5 µM (active); in assay [7], 13.2 µM (active). The Potency in assay [8] was 24.3 µM (active); in assay [9] it was 20.9 µM (active); in assay [15] it was 7.69 µM (active); in [10] it was 16.6 µM (active); in assay [11] it was 23.5 µM (active); in assay [14], 10.5 µM (active). Moreover, the Potency is 26.1 µM (active) in [16]; 2.93 µM (active) in assay [17]; 465 nM (active) in assay [18]; 928 nM (active) in [19]; 465 nM (active) in [20]. Also, the Potency result in assay [3] was “inactive”.
Regarding `COC(=O)[C@@H]1CC2=CC(=O)CC[C@]2(C)[C@@]23O[C@@H]2C[C@@]2(C)[C@H](CC[C@@]24CCC(=O)O4)[C@@H]13`, the Potency entry in assay [1], in assay [2], in assay [3], in [4], in [5] and in assay [6] was “inactive” in each case. The Potency entry in [7], in assay [8], in assay [9], in assay [15], in [10] and in assay [11] was “inactive” throughout. Also, the Potency result in [12] and in [14] was “inactive” in each case.
For `CN(N=O)C(=O)N[C@H]1C(O)OC(CO)[C@@H](O)[C@H]1O` (stereo partly drawn), the Potency entry in assay [1], in [2], in assay [3], in [4], in assay [5] and in [6] was “inactive” throughout. Further, the Potency result in assay [7], in assay [8], in assay [9], in [15], in [10] and in [11] was “inactive” in each case. The Potency entry in assay [12] and in assay [14] was “inactive” each time.
Consider `Cn1cc(C[C@@H](N)C(=O)O)c2ccccc21`, for which the Potency entry in assay [1], in assay [2], in assay [3], in [4], in assay [5] and in [6] was “inactive” in each case. For the same compound, the Potency result in assay [7], in assay [8], in assay [9], in [10], in assay [11] and in assay [12] was “inactive” throughout. In addition, the Potency entry in assay [13] and in assay [14] was “inactive” each time.
For `COc1cc(C)c(Sc2cnc(NC(=O)c3ccc(CNC(C)C(C)(C)C)cc3)s2)cc1C(=O)N1CCN(C(C)=O)CC1` (stereo not drawn), the Potency was 7.69 µM (active) in assay [1]; 743 nM (active) in [2]; 4.82 µM (active) in assay [5]; 3.72 µM (active) in assay [6]; 1.66 µM (active) in assay [7]; 19.3 µM (active) in assay [8]. For the same compound, the Potency is 14.8 µM (active) in [9]; 4.85 µM (active) in assay [15]; 14.8 µM (active) in [10]; 14.8 µM (active) in [11]; 7.43 µM (active) in assay [14]. In addition, the Potency entry in assay [3] and in assay [4] was “inactive” each time.
On to `COC[C@H](NC(=O)c1cnc(C)s1)C(=O)N[C@@H](COC)C(=O)N[C@@H](Cc1ccccc1)C(=O)[C@@]1(C)CO1`, for which the Potency is 0.273 µM (active) in assay [1]; 83.3 nM (active) in assay [2]; 0.372 µM (active) in [3]; 0.662 µM (active) in assay [4]; 0.541 µM (active) in [5]; 0.132 µM (active) in [6]. Also, the Potency in assay [7] was 0.132 µM (active); in assay [8], 0.432 µM (active); in assay [9], 0.187 µM (active); in assay [15], 0.193 µM (active); in assay [10], 0.166 µM (active); in assay [11] it was 0.235 µM (active). Further, the Potency in assay [12] was 0.935 µM (active); in assay [13] it was 1.66 µM (active); in assay [14], 0.296 µM (active); in assay [17], 0.165 µM (active); in [18] it was 36.9 nM (active); in assay [19], 414 nM (active). Also, the Potency in [20] was 329 nM (active).
`CCC[C@@H](C=O)NC(=O)[C@H](CC(C)C)NC(=O)[C@H](CC(C)C)NC(=O)OCc1ccccc1` (Cbz-Leu-Leu-[Nva]-aldehyde): the Potency was 1.22 µM (active) in [1]; 372 nM (active) in assay [2]; 2.35 µM (active) in assay [3]; 1.18 µM (active) in [4]; 1.36 µM (active) in [5]; 0.469 µM (active) in [6]. Further, the Potency in [7] is 0.935 µM (active); in assay [8] it was 2.17 µM (active); in assay [9], 2.35 µM (active); in assay [15], 1.53 µM (active); in [10], 0.935 µM (active); in assay [11] it was 0.935 µM (active). Further, the Potency in assay [12] is 5.26 µM (active); in assay [13], 4.69 µM (active); in assay [14], 2.35 µM (active); in [16], 1.65 µM (active); in assay [17] it was 1.17 µM (active); in assay [18] it was 414 nM (active). The Potency is 2930 nM (active) in assay [19] and 1470 nM (active) in [20].
For the compound `Cc1ccc([N+](=O)[O-])cc1S(=O)(=O)N(C)N=Cc1cnc2ccc(Br)cn12`, the Potency in assay [1] was 0.0385 µM (active); in assay [2], 935 nM (active); in [3] it was 0.118 µM (active); in assay [4], 0.187 µM (active); in assay [5], 0.0108 µM (active); in assay [6] it was 0.0042 µM (active). Also, the Potency was 0.0083 µM (active) in [7]; 0.0343 µM (active) in assay [8]; 0.148 µM (active) in assay [9]; 0.0306 µM (active) in assay [15]; 18.7 µM (active) in [11]; 0.0662 µM (active) in [14]. Further, the Potency in assay [16] is 0.165 µM (active); in [17] it was 0.293 µM (active); in assay [18], 1040 nM (active); in assay [19] it was 827 nM (active); in assay [20] it was 522 nM (active). Moreover, the Potency entry in assay [12] and in [13] was “inactive” in each case.

Source of the values: PubChem BioAssay (NCATS).
